Measured values as given in publication PMC5540273 (PLoS ONE, 2017).

Experiments:
Settings in all cases: concentration: 1 μM, replicates: in singlicate; n = 1
HUNK = system: HUNK
ICK = system: ICK
IGF1R = system: IGF1R
IKK-alpha = system: T1, IKK-alpha
T1 construct: gene CHUK

IKK-beta = system: T2, IKK-beta
T2 construct: gene IKBKB

IKK-epsilon = system: T3, IKK-epsilon
T3 construct: gene IKBKE

INSRR = system: INSRR
INSR = system: INSR
IRAK1 = system: IRAK1
IRAK3 = system: IRAK3
IRAK4 = system: IRAK4
ITK = system: ITK
[1] = system: JAK1(JH1domain-catalytic)
[2] = system: JAK1(JH2domain-pseudokinase)
[3] = system: JAK2(JH1domain-catalytic)
[4] = system: JAK3(JH1domain-catalytic)
JNK1 = system: T4, JNK1
T4 construct: gene MAPK8

JNK2 = system: T5, JNK2
T5 construct: gene MAPK9

JNK3 = system: T6, JNK3
T6 construct: gene MAPK10

KIT-autoinhibited = system: KIT-autoinhibited
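Also: KINOMEscan kinase panel screen.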

| Compound | %Inh (HUNK) [%] | %Inh (ICK) [%] | %Inh (IGF1R) [%] | %Inh (IKK-alpha) [%] | %Inh (IKK-beta) [%] | %Inh (IKK-epsilon) [%] | %Inh (INSRR) [%] | %Inh (INSR) [%] | %Inh (IRAK1) [%] | %Inh (IRAK3) [%] | %Inh (IRAK4) [%] | %Inh (ITK) [%] | %Inh [1] [%] | %Inh [2] [%] | %Inh [3] [%] | %Inh [4] [%] | %Inh (JNK1) [%] | %Inh (JNK2) [%] | %Inh (JNK3) [%] | %Inh (KIT-autoinhibited) [%] |
| --- | --- | --- | --- | --- | --- | --- | --- | --- | --- | --- | --- | --- | --- | --- | --- | --- | --- | --- | --- | --- |
| COc1cccc(-c2cc(-c3c[nH]nc3-c3ccccn3)ccn2)c1 [GW680338] | 71 | 0 | 6 | 2 | 0 | 0 | 0 | 0 | 13 | 0 | 0 | 2 | 7 | 0 | 0 | 0 | 42 | 40 | 50 | 0 |
| Fc1cccc(COc2nnc(-c3ccc4c(c3)CCO4)o2)c1 | 7 | 0 | 2 | 21 | 7 | 0 | 0 | 0 | 44 | 0 | 5 | 23 | 0 | 10 | 0 | 5 | 6 | 0 | 0 | 0 |
| COc1ccc(CNC(=O)NC2CCN(c3ccnc(Nc4cc(OC)c(OC)c(OC)c4)n3)C2)cc1 (centres unmarked) [GSK1379748] | 3 | 8 | 0 | 0 | 0 | 20 | 0 | 0 | 63 | 63 | 0 | 7 | 0 | 0 | 87 | 0 | 0 | 0 | 0 | 0 |
| Cc1cccc(-c2nc(C)cc(Nc3ccncc3)n2)n1 [GSK257997] | 7 | 0 | 5 | 0 | 13 | 12 | 0 | 3 | 0 | 0 | 1 | 12 | 13 | 0 | 0 | 0 | 4 | 43 | 32 | 0 |
| Fc1cc(Cl)ccc1Nc1ccnc2cc(I)ccc12 [GW551191] | 45 | 1 | 6 | 1 | 11 | 19 | 0 | 0 | 32 | 11 | 14 | 13 | 0 | 0 | 1 | 0 | 18 | 29 | 10 | 0 |
| COc1ccccc1-c1ccc2c(NC(=O)C3CC3)n[nH]c2n1 [SB-711239] | 16 | 0 | 0 | 64 | 0 | 24 | 1 | 0 | 15 | 9 | 7 | 0 | 25 | 0 | 0 | 13 | 0 | 9 | 0 | 0 |
| Cc1cccc(-c2nc(Nc3ccc4[nH]ncc4c3)c3ccccc3n2)n1 [GW857175] | 0 | 17 | 0 | 6 | 17 | 21 | 0 | 9 | 9 | 3 | 18 | 5 | 18 | 83 | 22 | 60 | 36 | 32 | 31 | 30 |
| O=C(Nc1n[nH]c2nc(-c3nccs3)c(Br)cc12)C1CCCC1 [SB-742609] | 0 | 85 | 21 | 28 | 27 | 0 | 32 | 9 | 38 | 0 | 39 | 24 | 16 | 0 | 23 | 0 | 38 | 27 | 17 | 16 |
| Cl.c1ccc(-c2n[nH]cc2-c2ccnc(-c3ccc(CN4CCOCC4)cc3)c2)nc1 [GW776245] | 2 | 0 | 0 | 0 | 0 | 0 | 0 | 0 | 0 | 0 | 0 | 0 | 0 | 2 | 0 | 0 | 31 | 17 | 20 | 0 |
| COc1ccc(Nc2nccc(NCCNC(=O)Nc3ccccc3F)n2)cc1 [GSK1379901] | 9 | 0 | 10 | 0 | 11 | 12 | 0 | 0 | 36 | 8 | 20 | 9 | 15 | 0 | 25 | 0 | 56 | 15 | 11 | 0 |
